Compound activity as filed in PubChem BioAssay.
Menin-MLL TR inh = qHTS Assay for Inhibitors Targeting the Menin-MLL Interaction in MLL Related Leukemias: Competition With Texas Red Labeled MLL-derived Mutant Peptide | O00255 | Menin + Texas Red MLL mutant peptide, fluorescence polarization | Potency, µM (series often up to 61.6 µM), usual class: inhibitors | actives 0.23% (n = 270,000) | AID 1768, 2009; active = well fitted inhibition curve with a large enough effect in the polarisation, with a control signal flat, not every such curve was filed as active; inconclusive = small, poorly fitted or top-dose-only effect, or effect the other way, or a change in a side signal; inactive = no such curve, though single readings can be large or run the other way; the % refers to the polarisation
Menin MLL FP FL = qHTS Assay for Inhibitors Targeting the Menin-MLL Interaction in MLL Related Leukemias: Competition With Fluorescein Labeled MLL-derived Peptide; Fluorescence polarization, fluorescein-MLL peptide displacement from menin; AID 1766, 2009; 290,000 tested, under 10 active; FP activity change, % at 61.4 µM; active = well fitted curve in the direction sought with a large enough effect in the polarisation, not every such curve was filed as active; inconclusive = small, poorly fitted or top-dose-only effect, or effect the other way, or a change in a side signal; inactive = no such curve, though single readings can be large or run the other way; the % refers to the polarisation
PKM2 act = qHTS Assay for Activators of Human Muscle isoform 2 Pyruvate Kinase. Pyruvate kinase PKM (Homo sapiens), P14618. purified PKM2, Kinase-Glo ATP luminescence, activation; response scale: 0% is enzyme alone, no compound. Potency, µM (titrated, usually from 57.5 µM), hits mostly activators. actives 0.34% (n = 260,000). AID 1631, 2009; note: nearly all actives have a fitted effect of over 55% in size
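Purified hPK-M2 (>95%) run at intermediate activity with 0.1 mM ADP and 0.5 mM PEP in 50 mM imidazole pH 7.2, KCl, MgCl2; 1 h room temperature. ATP formed read by Kinase-Glo luminescence; normalized to uninhibited and no-enzyme controls.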
CXXC DNA block = qHTS Fluorescence Polarization Assay for Inhibitors of MLL CXXC domain - DNA interaction | MLL-CXXC / FITC-HOXA9 DNA fluorescence polarization | actives 0.037% (n = 290,000) | Potency, µM (top dose mostly 115 µM), usual class: inhibitors | AID 2662, 2010 | Histone-lysine N-methyltransferase 2A (Homo sapiens), Q03164; active = well fitted inhibition curve with a large enough effect in the polarisation, with a control signal flat, not every such curve was filed as active; inconclusive = small, poorly fitted or top-dose-only effect, or effect the other way, or a change in a side signal; inactive = no such curve, though single readings can be large or run the other way; the % refers to the polarisation
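Fluorescence polarization: 7 uM MLL-CXXC (stock) preincubated 5 min with compounds, then 50 nM fluorescein-HOX-A9 DNA (stock) added; 30 min ambient. Buffer 50 mM Tris-HCl pH 7.5, 50 mM NaCl, 1 mM DTT, 0.05% BSA.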
MLL CXXC FP-Fl = qHTS Fluorescence Polarization (FP) Assay for Inhibitors of MLL CXXC domain - DNA interaction: Fluorescein FP. AID 624160, 2012. Potency, µM (titrated, usually from 345 µM), hits mostly inhibitors. shares compounds with CXXC DNA block. MLL CXXC-DNA binding, fluorescein FP. actives 70% (n = 200); note: nearly all actives have a fitted effect of over 80% in size
MLL CXXC FP-TR = qHTS Fluorescence Polarization (FP) Assay for Inhibitors of MLL CXXC domain - DNA interaction: Texas Red FP | shares compounds with CXXC DNA block | MLL CXXC-DNA binding, Texas Red fluorescence polarization | Potency, µM (doses to about 345 µM), usual class: inhibitors | actives 40% (n = 200); note: nearly all actives have a fitted effect of over 75% in size
MLL CXXC TRF = qHTS Fluorescence Polarization (FP) Assay for Inhibitors of MLL CXXC domain - DNA interaction: HTRF Assay. Potency, µM (top dose mostly 172 µM), most hits filed as inhibitors. actives 30% (n = 210). shares compounds with CXXC DNA block. MLL CXXC-DNA binding, HTRF, biochemical; note: nearly all actives have a fitted effect of over 80% in size
A number is an active result; 0 = inactive; ? = inconclusive; - = no result given; ! = repeats disagree; [ ] = dose if it differs, or a comment. Hits are enriched below; roughly 0.41% of the tested compounds scored in any of these assays. Unless noted, calls come from the whole dose curve; as a rule, active = well fitted curve in the direction sought with a large enough effect; inconclusive = small, poorly fitted or top-dose-only effect, or another doubt; inactive = no such curve, though single readings can be large; an effect the other way counts as inactive or inconclusive.

SMILES	Menin-MLL TR inh	Menin MLL FP FL	PKM2 act	CXXC DNA block	MLL CXXC FP-Fl	MLL CXXC FP-TR	MLL CXXC TRF
C=CCOC(=O)C(=O)/C=C/c1csc2ccccc12	?	?	0	?	0	?	0
CN1CCN(C(=O)c2ccc3c(=O)n(Cc4ccco4)c(=S)[nH]c3c2)CC1	0	0	0	0	-	-	-
O=C1N(Cc2ccc(F)cc2)CCN1c1ccc(F)cc1	0	0	0	0	-	-	-
CCn1c(CSc2ncn[nH]2)nc2cc(C(=O)O)ccc21	-	0	0	?	0	126µM	0
NC(=S)NCCCC(N)C(=O)O (stereo unspecified)	0	0	-	0	-	-	-
CC[C@@H]1Cn2c(c3nc(-c4cc(Cl)cc(Cl)c4Cl)nc-3n(C)c2=O)N1	0	0	-	-	-	-	-
CC(=O)C1(C)CC2(CC(C)(C)OC2=O)C(=O)O1 (stereo unspecified)	0	0	-	-	-	-	-
COc1cccc(/C=C2/C(=O)NN(c3ccc(Br)cc3)C2=O)c1O	?	0	0	?	100µM	?	0
COC(=O)NC(/C(C(=O)OC)=C(\C)NCc1ccccc1)c1ccc2ccccc2c1 (stereo unspecified)	0[11.7 µM]	0[11.7 µM]	-	-	-	-	-
Cc1ccc(S(=O)(=O)NC2OC(=O)C(Cl)=C2Cl)cc1 (stereo unspecified)	0	0	0	?	89.5µM	142µM	48.5µM
CCSc1nnc(NC(=O)c2nc(S(=O)(=O)Cc3ccc(F)cc3)ncc2Cl)s1	-	-	-	?	22.5µM	100µM	9.68µM
CCCn1c(-c2ccc(F)cc2)nc2c(N3CCN(CCC(=O)OCC)CC3)nc(C)nc21	0	0	0	-	-	-	-
COc1ccc(/C=C2/C(=O)N(c3ccccc3)N=C2C)cc1OC	0	0	0	?	-	-	-
CCCCC(CC)CCC(CC(C)C)OS(=O)(=O)O (stereo unspecified)	0	0	-	0	-	-	-
CNc1ncc(C(=O)c2ccc(Cl)c(Cl)c2)s1	0	0	0	0	-	-	-
CCN=C1S/C(=C\c2cn(CC(=O)NCc3ccco3)c3ccccc23)C(=O)N1CC	0	0	0	0	-	-	-
CN1CCCc2cc3c(C(F)(F)F)cc(=O)oc3nc21	0	?	0	28.2µM	44.8µM	0	0
CCOC(=O)C(C(=O)OCC)c1cc(Br)c2noc3c2c1C(=O)c1ccccc1-3	?	?	0	31.6µM	10µM	40µM	?
COC(=O)c1ccccc1NC1=C/C(=N\S(=O)(=O)c2ccc(C(=O)O)cc2)c2ccccc2C1=O	-	-	-	16µM	5µM	142µM	0
N#CC1(C#N)C(c2ccccc2)OC23CCCCCC2C1(C#N)C(=N)O3 (stereo unspecified)	0	0	0	50µM	50µM	?	0
COc1ccc(Oc2ncc3nc(-c4ccc(F)cc4)c(=O)n(CCC#N)c3n2)cc1	0	0	-	-	-	-	-
Cc1cc(CNC(=O)[C@]2(C(F)(F)F)C[C@H](CCC3CCCCC3)CCCO2)nn1C	?	0	-	-	-	-	-
CC1=NN(c2ccc(Br)cc2)C(=O)/C1=C/c1ccc(-c2ccccc2C(=O)O)o1	?	0	0	?	113µM	89µM	0
O=C(c1ccc(NS(=O)(=O)c2cccs2)cc1)N1CCCCC1	0	0	0	0	-	-	-
COc1cccc(NS(=O)(=O)c2ccc3c(c2)CCN3C(C)=O)c1	0	0	-	0	-	-	-
Cc1cc(-c2ccccc2)c2c3c(c(-c4ccccc4)n2n1)c(=O)n(C)c(=O)n3C	0	?	0	50.1µM	0	0	0
CC(=O)N/N=C/c1cc(C(C)(C)C)cc(/C=N/NC(C)=O)c1O	0	?	0	?	0	0	0
O=C(CSc1nc2ccccc2c(=O)n1Cc1ccc(F)cc1)NCc1cccs1	0	0	0	7.94µM	0	0	0
O=c1c(Cl)c2oc3ccccc3nc-2c2ccccc12	?	?	0	32µM	113µM	?	0
O=c1[nH]c(CN2CCN(Cc3ccccc3)CC2)nc2scc(-c3ccccc3)c12	-	?	0	0	-	-	-
